Data as given in PubChem BioAssay AID1259418 (Broad Institute, 2018).
In all, about 3,400 compounds went through this assay and about 840 (25%) were called active. Inconclusive results (about 11%) are left out. Only a sample is shown. Entries with a potency or affinity are not part of this list. A number with no mark means an inactive call.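 How the source made its calls: active means fitted half-maximal concentration of signal decrease at or below twice the sample's top tested concentration; inconclusive means flat curve between -70 and -30 percent, or poor fit; inactive means flat within 30 percent, signal rise, or potency above limit.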

Experiment: T. gondii growth inhibition with IFN-gamma, dose response, cell-based, ME49Luc, HeLa, luciferase, 72 h (AID 1259418)
Conditions: T. gondii ME49Luc in IFN-y HeLa, active compounds read low, -100% = high-dose IFN-γ control wells; at 19.5 µM unless noted

Row | Compound | max activity
1 | O=C(Cn1cccc1-c1nc(-c2ccccc2)cs1)N1CCC2(CC1)OCCO2 | -15.4% [at 2.6 µM]
2 | COc1ccccc1N(Cc1nc(-c2ccccc2)oc1C)S(=O)(=O)c1ccccc1C | 9.45% [at 5 µM]
3 | Cc1csc([C@H]2C[C@H]3CCN(C(=O)c4cnccn4)C[C@@H]3O2)n1 | 48.1%
4 | COc1ccc(-c2nc(C)c(-c3ccc(SCc4ccc(C(F)(F)F)cc4)nn3)s2)cc1 | 8.72% [at 2.6 µM]
5 | CCCCC(=O)N1CCC2(CC1)Nc1cc(OC)ccc1-n1cccc12 | 14.1% [at 2.6 µM]
6 | Cc1ccc(-c2nc(CN3CCN(C(=O)Nc4ccccc4Cl)CC3)c(C)o2)cc1 | 16.4% [at 2.6 µM]
7 | O=C(CC1N=C2c3ccccc3N=C(SCc3cccc(Cl)c3)N2C1=O)NCc1ccc(F)cc1 (stereo not drawn) | 30.2%
8 | O=C(CC1N=C2c3ccccc3N=C(SCc3ccccc3Cl)N2C1=O)NCc1ccc(F)cc1 (stereo not drawn) | -7.22% [at 0.16 µM]
9 | O=C(CC1N=C2c3ccccc3N=C(SCc3ccc(Cl)cc3)N2C1=O)NCc1ccc(F)cc1 (stereo not drawn) | 15%
10 | O=C(CC1N=C2c3ccccc3N=C(SCc3ccccc3Cl)N2C1=O)NCc1ccccc1 (stereo not drawn) | 12.8% [at 2.6 µM]
11 | O=C(CC1N=C2c3ccccc3N=C(SCc3cccc(Cl)c3)N2C1=O)NCc1ccc2c(c1)OCO2 (stereo not drawn) | 19.4% [at 10 µM]
12 | CCOC(=O)CSC1=Nc2ccccc2C2=NC(CC(=O)NCCc3ccccc3)C(=O)N12 (stereo not drawn) | 64.6%
13 | COc1ccccc1-c1nc(Cn2nnc(-c3nc(-c4ccc(Cl)cc4)no3)c2C)c(C)o1 | 9.29%
14 | COc1ccc(C(=O)Nc2ccc(-c3nc(-c4ccc(C)cc4)co3)cc2)cc1OC | 61.6% [at 10 µM]
15 | COC(=O)c1ccc(NC(=O)Nc2ccc(-c3nc(-c4ccc(C)cc4C)co3)cc2)cc1 | 12.9% [at 0.68 µM]
16 | CN(C)c1cccc(C(=O)N2CSC[C@@H]2C(=O)NCCc2csc(-c3ccccc3)n2)c1 | 9.09% [at 0.16 µM]
17 | CCOC(=O)c1ccc(NC(=O)CN2CCC3(CC2)N=C(c2ccccc2)C(=O)N3)cc1 | 23.6%
18 | COc1ccc(-c2nc(CN(c3ccc(OC)cc3)S(=O)(=O)c3ccccc3C)c(C)o2)cc1 | 2.45%
19 | Cc1oc(-c2ccccc2)nc1Cn1nnc(-c2nc(-c3ccc(OC(C)C)cc3)no2)c1C | -7.48% [at 5 µM]
20 | CCc1nc(OCC(=O)Nc2ccccc2Br)c2ccccc2n1 | 18.5% [at 0.68 µM]
21 | O=C(NCCc1csc(-c2ccccc2)n1)[C@H]1CSCN1S(=O)(=O)c1ccccc1F | 11.9% [at 0.16 µM]
22 | O=C(Nc1ccccc1)[C@@H]1[C@@H](CO)[C@@H]2Cn3c(ccc(C4=CCCCC4)c3=O)[C@@H]2N1Cc1cocn1 | 31.9%
23 | Cc1cccc(-c2noc(-c3nnn(Cc4nc(-c5cccc(C)c5)oc4C)c3C)n2)c1 | 17.9%
24 | Cc1ccc(-c2coc(-c3ccc(NC(=O)NCCc4ccccc4)cc3)n2)c(C)c1 | 27.7% [at 0.35 µM]
25 | Cc1ccc(NC(=O)CN2CCC3(CC2)N=C(c2cccc(F)c2)C(=O)N3)cc1C | -21.1%

Row | Compound | max activity
26 | CCOc1ccc(NC(=O)N2CCN(Cc3nc(-c4ccccc4C)oc3C)CC2)cc1 | -9.52%
27 | Cc1nc(OCC(=O)Nc2ccc(C(C)C)cc2)c2ccccc2n1 | 15.7% [at 1.35 µM]
28 | CC(C)CCNC(=O)CC1Nc2c3ccccc3nc(=S)n2C1=O (stereo not drawn) | 41.3%
29 | CCOc1ccccc1NC(=O)CN1CCC2(CC1)N=C(c1cccc(Cl)c1)C(=O)N2 | 5.75%
30 | COc1ccccc1-c1nc(Cn2nnc(-c3nc(-c4cccc(F)c4)no3)c2C)c(C)o1 | -3.46% [at 1.35 µM]
31 | Cc1ccc(-c2nc(Cn3nnc(-c4nc(-c5cccc(C)c5)no4)c3C)c(C)o2)cc1 | -13% [at 5 µM]
32 | Cc1ccccc1-c1ccc(C2[C@@H]3CN(C(=O)C4CCOCC4)C[C@H]2N3)cc1 (stereo partly drawn) | 20.5%
33 | O=C(NC1CCCCC1)N1C[C@@H]2N[C@H](C1)C2c1ccc(-c2ccc(F)cc2)cc1 (stereo partly drawn) | 23.1% [at 10 µM]
34 | CCCNC(=O)N1CCc2nc(-c3ccc(OC)cc3)sc2C1 | 12.7% [at 10 µM]
35 | Cc1ccc(NC(=O)COc2nc(C)nc3ccccc23)c(C)c1 | 13.8% [at 0.68 µM]
36 | COc1ccc(-c2nc(Nc3ccc(F)c(Cl)c3)c3ccccc3n2)cc1 | 19.7%
37 | CO[C@H]1CCN(c2ccc(C)nn2)[C@H]1Cc1cnn(C)c1 | -9.84% [at 1.2 µM]
38 | Cc1nc(-c2ccc(F)cc2)sc1-c1ccc(SCc2ccccc2Cl)nn1 | 10% [at 0.16 µM]
39 | Cc1ccc(-c2nc(Cn3nnc(-c4nc(-c5ccccc5Cl)no4)c3C)c(C)o2)cc1 | -11.4% [at 2.6 µM]
40 | CC(CCc1ccccc1)Nc1nc(-c2ccc(Cl)cc2)nc2ccccc12 (stereo not drawn) | -14.3% [at 5 µM]
41 | COc1ccc(-c2nc(N3CCN(c4cccc(C)c4C)CC3)c3ccccc3n2)cc1 | 17%
42 | CCCNC(=O)N1CCc2nc(-c3ccc(C)cc3)sc2C1 | -30.1% [at 0.16 µM]
43 | Cc1ccc(-c2nc3c(s2)CN(C(=O)NCc2ccccc2)CC3)cc1 | -24.6% [at 0.35 µM]
44 | O=C(Nc1ccc(-c2nc(-c3ccccc3)co2)cc1)c1ccccc1F | -7.4% [at 10 µM]
45 | COCCN1C(=O)CCC12CCC(NC(=O)c1cc(C)on1)CC2 (stereo not drawn) | 12.8%
46 | Cc1cc(C)cc(S(=O)(=O)N2CCC3(CC2)NCCN=C3NC2CCCC2)c1 | 8.57% [at 0.35 µM]
47 | Cc1ccc(S(=O)(=O)N2CCC3(CC2)NCCN=C3NC2CCCC2)cc1C | 15.2% [at 1.35 µM]
48 | Cc1cc(C)c(S(=O)(=O)N2CCC3(CC2)NCCN=C3NC2CCCC2)cc1C | -17.7%
49 | CCOc1ccc(-c2ccc(OCCNC(=O)c3sc(-c4ccccc4)nc3C)nn2)cc1 | 10.6%
50 | O=C(CCn1cnc2cc(-c3noc(Cc4c[nH]c5ccccc45)n3)ccc21)N1CCCC1 | 27.3%

Row | Compound | max activity
51 | CCCC(=O)Nc1ccc(-c2nc(-c3ccc(C)cc3C)co2)cc1 | -18.1% [at 1.35 µM]
52 | O=C(COc1ccc(F)cc1)Nc1ccc2c(c1)CCC(=O)N2 | -4.48% [at 1.35 µM]
53 | Cc1cccc(C(=O)Nc2ccc(-c3nc(-c4ccccc4)co3)cc2)c1 | 70.1%
54 | COc1ccc(-c2nc(Cn3nnc(-c4nc(-c5ccc(SC)cc5)no4)c3C)c(C)o2)cc1 | -6.45% [at 5 µM]
55 | O=S(=O)(c1ccccc1F)N1CC[C@@H]2[C@@H](CO)Nc3ccc(C4=CCCCC4)cc3[C@@H]21 | 37.4% [at 10 µM]
56 | O=S(=O)(c1ccccc1F)N1CC[C@@H]2[C@H](CO)Nc3ccc(C4=CCCCC4)cc3[C@@H]21 | 7.48% [at 10 µM]
57 | COc1ccccc1S(=O)(=O)N1CC[C@H]2[C@H](CO)Nc3ccc(-c4ccc(C#N)cc4)cc3[C@H]21 | 23% [at 21 µM]
58 | O=S(=O)(c1ccccc1F)N1CC[C@H]2[C@H](CO)Nc3ccc(C4=CCCCC4)cc3[C@H]21 | 39.3% [at 10 µM]
59 | Cc1cccc(S(=O)(=O)N2CC[C@@H]3[C@H](CO)Nc4ccc(-c5ccccc5F)cc4[C@@H]32)c1 | 25.7% [at 10 µM]
60 | CC(=O)NCC(=O)N1CCC2(CC1)CC(c1ccccc1)C(=O)N2 (stereo not drawn) | 28.8%
61 | COc1ccc(NC(=O)Nc2ccc(-c3nc(-c4cc(C)ccc4C)co3)cc2)c(OC)c1 | 9.16% [at 5 µM]
62 | CS(=O)(=O)NCc1cnc2n1CCN(Cc1cccs1)CC2 | 48.8%
63 | CCN1C(=O)CCc2cc(NC(=O)Cc3ccccc3Cl)ccc21 | -5.27% [at 0.16 µM]
64 | COc1ccc(-c2nc(NCCC3=CCCCC3)c3ccccc3n2)cc1 | -27.2% [at 1.35 µM]
65 | CN1[C@@H]2Cn3c(ccc(/C=C/c4ccccc4)c3=O)[C@H]1[C@@H](C(=O)NC1Cc3ccccc3C1)[C@@H]2CO | 15.2% [at 5 µM]
66 | Cc1ccc2c(c1C)-n1cccc1C1(CCN(C(=O)c3ccco3)CC1)N2 | 10.9% [at 0.16 µM]
67 | Cc1ccc(-c2nc(CSc3nc4c(c(=O)[nH]3)CN(Cc3ccccc3)CC4)c(C)o2)cc1 | -18% [at 0.68 µM]
68 | COc1ccc(CN2CCc3nc(SCc4nc(-c5ccc(C)cc5)oc4C)[nH]c(=O)c3C2)cc1 | 16.3%
69 | Cc1ccc(-c2nc(CSc3nc4c(c(=O)[nH]3)CN(Cc3ccc(F)cc3)CC4)c(C)o2)cc1 | 26% [at 0.16 µM]
70 | Cc1oc(-c2ccccc2)nc1CSc1nc2c(c(=O)[nH]1)CN(Cc1ccc(Cl)cc1)CC2 | 14.5% [at 0.16 µM]
71 | Cc1nc(-c2ccc(F)cc2)sc1-c1ccc(SCCN2CCOCC2)nn1 | 231%
72 | O=C(Nc1ccc(F)cc1)Nc1ccc(-c2nc(-c3cccc(Br)c3)co2)cc1 | 4.84% [at 10 µM]
73 | COc1ccc(-c2nc(N3CCCC(C)C3)c3ccccc3n2)cc1 (stereo not drawn) | 20.4% [at 1.35 µM]
